According to ChEMBL document CHEMBL1157539, “Thousands of chemical starting points for antimalarial lead identification” (Nature, 2010):

Assays:
Assay type in all cases: functional
Plasmodium falciparum [1] = assay: GSK_TCMDC: Inhibition of Plasmodium falciparum 3D7 in whole red blood cells, using parasite LDH activity as an index of growth. Test compounds present at 2uM
Plasmodium falciparum [2] = assay: GSK_TCMDC: Inhibition of Plasmodium falciparum Dd2 in whole red blood cells, using parasite LDH activity as an index of growth. Test compounds present at 2uM
HepG2 = assay: GSK_TCMDC: Percent inhibition of human HepG2 cell line. Test compounds present at 10uM.

Row | SMILES | Inhibition (Plasmodium falciparum [1]) | Inhibition (Plasmodium falciparum [2]) | Inhibition (HepG2)
1 | Cc1cccc2nc(-c3ccc(-c4cccc(NC(=O)C(C)CN5CCN(C)CC5)c4)s3)[nH]c12 (stereo unspecified) | 97% | 75% | 11%
2 | Br.COc1ccc(CC(C)CON2C(N)=NC(N)=NC2(C)C)cc1 (stereo unspecified) | 94% | 96% | 59%
3 | O=C(/C=C/c1ccc(Cl)c(Cl)c1)NCCCCCN1CCC(C(=O)Nc2cccc(Cl)c2)CC1 | 100% | 0% | 48%
4 | Cc1cc(=NN=Cc2ccc(Cl)cc2)c2cc(C(F)(F)F)ccc2[nH]1 | 91% | 32% | 0%
5 | Cl.O=c1cc(NCCCNCc2csc(Br)c2Sc2ccc(Cl)cc2)[nH]c2ccccc12 | 95% | 83% | 5%
6 | CCOC(=O)c1ccc(NC(=O)Nc2ccc(-c3ccc(-c4nc5cc(C(F)(F)F)ccc5[nH]4)cc3)cc2)cc1 | 100% | 52% | 20%
7 | CCOC(=O)c1ccc(NC(=O)NNC(=O)c2ccc(CCN3CCC(c4nc(COCC(F)(F)F)c(-c5ccc(F)cc5)o4)CC3)cc2)cc1 | 100% | 67% | 10%
8 | COc1cccc(Nc2nccc(-c3c(-c4cccc(NC(=O)c5c(F)cccc5F)c4)nn4ccccc34)n2)c1 | 98% | 98% | 35%
9 | CN1CCc2ccc(NC(=O)Nc3ccc(Cl)c(Cl)c3)cc2C1 | 80% | 22% | 0%
10 | COc1ccc2nccc(N/N=C/c3ccc([N+](=O)[O-])cc3)c2c1 | 100% | 68% | 9%
11 | FC(F)(F)c1ccc2[nH]c(-c3cccc(-c4ccc(CNCC5CCCO5)cc4)c3)nc2c1.O=C(O)C(F)(F)F (stereo unspecified) | 99% | 99% | 29%
12 | CN(C)CCNCc1nc(-c2ccc3c(Nc4ccc(Cl)cc4F)ccnc3c2)cs1 | 100% | 100% | 0%
13 | COc1ccc2nccc([C@@H](O)CN3CCC(NCc4cc5cccc(O)c5[nH]4)CC3)c2c1.O=C(O)C(=O)O | 100% | 35% | 0%
14 | Fc1ccc2[nH]c(-c3cccc(-c4cccc(CN5CCN(c6ccncc6)CC5)c4)c3)nc2c1.O=C(O)C(F)(F)F | 100% | 99% | 71%
15 | CCn1ccc2c(N3CCCCS3(=O)=O)cc(C(=O)N[C@@H](Cc3ccccc3)[C@H](O)CNC(C)(C)CCCC(C)C)cc21 | 96% | 98% | 23%
16 | Cc1cc(NC(=O)c2coc3cc(F)c(N4CC(C)N(C)C(C)C4)cc23)cnc1-c1ccc(C#N)cc1.Cl (stereo unspecified) | 99% | 71% | 35%
17 | O=C(/C=C/c1ccc(Cl)c(Cl)c1)NCCCCCN1CCCC(c2c[nH]c3ccccc23)C1 (stereo unspecified) | 99% | 22% | 25%
18 | CCN(CC)Cc1cc(NC(=O)c2ccccc2O)ccc1Oc1ccc(Cl)cc1.Cl | 98% | 88% | 32%
19 | CC1CC(C)CN(S(=O)(=O)c2cc(C(=O)Nc3cccc([N+](=O)[O-])c3)ccc2Br)C1 (stereo unspecified) | 100% | 68% | 1%
20 | CN(C)c1ccc(C2(c3ccccc3)N=C(N)N(CCCc3ccccc3)C2=O)cc1.O=C(O)C(F)(F)F (stereo unspecified) | 99% | 97% | 4%
21 | Cl.NC1=NC2(CCCCC2)N(Cc2ccc(Cl)c(Cl)c2)C(N)=N1 | 86% | 76% | 22%
22 | Cc1nn(-c2ccccc2)c2nc(-c3ccccc3)cc(C(=O)N3CCOCC3)c12 | 93% | 67% | 6%
23 | CCCNCc1ccc(-c2ccc(CN(Cc3cnc(C)cn3)C(=O)CC#N)cc2)nc1.O=C(O)C(F)(F)F | 92% | 0% | 4%
24 | CC(C)CCCC(C)(C)NC[C@@H](O)[C@H](Cc1ccccc1)NC(=O)c1cc(NC(C)C)cc(N2CCCCS2(=O)=O)c1.O=CO | 98% | 98% | 2%
25 | Cc1ccc(Nc2nc(N/N=C/c3ccccc3[N+](=O)[O-])nc(Nc3ccc([N+](=O)[O-])cc3)n2)cc1C | 100% | 81% | 4%
26 | COc1nc2c(CCN3CCC(NCc4ccc5c(c4)NCCO5)CC3)c(Cl)cnc2cc1F.Cl | 100% | 98% | 23%
27 | NC1=NC2(CCCCC2)N(OCCCCCCCCNc2nc(N)nc(N)n2)C(N)=N1.O=C(O)C(F)(F)F | 96% | 99% | 44%
